{"source": "paper PMC7819943", "about": "“Rice protein-binding microarrays: a tool to detect cis-acting elements near promoter regions in rice”", "note": "Over roughly 35,000 sequences, “fluorescence intensity (a.u.)” has its median near 10,000; the highest 2% begin near 52,000. Shown is part of a subset that was picked to be rich in the highest values.", "data": [{"target": "T1, OsWOX13 (Oryza sativa, UniProt Q5QMM3 1-267)", "T1 sequence": "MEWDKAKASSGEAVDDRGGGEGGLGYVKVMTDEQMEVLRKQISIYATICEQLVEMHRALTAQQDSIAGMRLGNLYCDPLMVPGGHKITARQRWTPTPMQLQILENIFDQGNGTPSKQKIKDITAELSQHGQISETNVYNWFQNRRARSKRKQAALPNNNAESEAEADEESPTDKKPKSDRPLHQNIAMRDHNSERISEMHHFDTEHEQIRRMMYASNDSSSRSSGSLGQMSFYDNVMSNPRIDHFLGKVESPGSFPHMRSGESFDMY", "experiment": "protein-binding microarray (RPBM); PBS, 2% BSA, 51.3 ng/ul salmon testes DNA, 50 uM zinc acetate, 200 nM TF, 25 C, 1 h; high values mean tight binding", "details": "protein: recombinant; tags: N-terminal polyhistidine and DsRed monomer fusion (pET32a); label: CyDye5-dUTP incorporated in the synthesized complementary strand; 3' TTTTT single-stranded linker to array surface; dsDNA, one strand shown", "how_it_was_run": "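An Axon 4000B scanner gave the binding signal as per-feature fluorescence intensity in arbitrary units. This followed washing of a custom Agilent array that had been incubated for 1 h at 25 °C with 200 nM protein in PBS, 2% BSA, salmon testes DNA and 50 µM zinc acetate. The proteins were transcription factors fused at the N-terminus to polyhistidine and DsRed, expressed in E. coli BL21-CodonPlus and purified on Ni–NTA.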", "values": [{"sequence": "GATAGATGATATACCCGTTAACAATGAGACGTTTGTGGAGCGGAGTCACCTAGTGCAG", "binding signal": "3270 fluorescence intensity (a.u.)"}, {"sequence": "TGGATTTTAAATTAAGTAAATTGCACCAGCGGTCCTTAAACGGAGTCACCTAGTGCAG", "binding signal": "6480 fluorescence intensity (a.u.)"}, {"sequence": "TGTGTCATGTTCTGATTGGCTGTGGTTGGTTTGATTTTCTCGGAGTCACCTAGTGCAG", "binding signal": "21100 fluorescence intensity (a.u.)"}, {"sequence": "CTATATAAAACTGATTGATTCATATTACTACGACGTTTTACGGAGTCACCTAGTGCAG", "binding signal": "6690 fluorescence intensity (a.u.)"}, {"sequence": "CTAGAAATTAGGTGATTAATTTATTAAACACAATATTGCCCGGAGTCACCTAGTGCAG", "binding signal": "56900 fluorescence intensity (a.u.)"}, {"sequence": "TTATCAATCTACATCGTTATAATTTAGTTCCACCGTAATTCGGAGTCACCTAGTGCAG", "binding signal": "19800 fluorescence intensity (a.u.)"}, {"sequence": "TGGCTGCTGATTGCAACAGTGGTACTGACATTAGCAGCAGCGGAGTCACCTAGTGCAG", "binding signal": "16300 fluorescence intensity (a.u.)"}, {"sequence": "TGATTAATTAGCGAGAGTAATTAATTAATTATAGCCTGCGCGGAGTCACCTAGTGCAG", "binding signal": "61600 fluorescence intensity (a.u.)"}, {"sequence": "TCAAAATTGGAAGTTTTGTTGAAATTGAAACAATGTGATGCGGAGTCACCTAGTGCAG", "binding signal": "19500 fluorescence intensity (a.u.)"}, {"sequence": "ATAATAAGATTAAAATAACATTTACCCGTTGCAAAGCACGCGGAGTCACCTAGTGCAG", "binding signal": "3610 fluorescence intensity (a.u.)"}, {"sequence": "GGAGTTGATTGATGGACCTAGAATTGGTTGAGATCCTCAGCGGAGTCACCTAGTGCAG", "binding signal": "63700 fluorescence intensity (a.u.)"}, {"sequence": "TTTGGAAATTATCTATGAATTTACCTAGTTTCATCGTCCACGGAGTCACCTAGTGCAG", "binding signal": "4970 fluorescence intensity (a.u.)"}, {"sequence": "ATATATAATCATTGATCTTAATTATTGAGTGTCAGTAGTACGGAGTCACCTAGTGCAG", "binding signal": "24400 fluorescence intensity (a.u.)"}, {"sequence": "TGCCACACAAATTTTGCAAAATTTGTGATATGCCACCTGACGGAGTCACCTAGTGCAG", "binding signal": "6080 fluorescence intensity (a.u.)"}, {"sequence": "GGAGGGAGTAGAATAATGATTGATTTAAGTTAATACTAGCCGGAGTCACCTAGTGCAG", "binding signal": "23500 fluorescence intensity (a.u.)"}, {"sequence": "ATGATTGAATCCTATAAAATCTTGTGAAATTCCTGTGAAACGGAGTCACCTAGTGCAG", "binding signal": "52800 fluorescence intensity (a.u.)"}, {"sequence": "TCTGGTCGTAAATTGACAACCAACCTTAAGAAAATCCAGGCGGAGTCACCTAGTGCAG", "binding signal": "21300 fluorescence intensity (a.u.)"}, {"sequence": "ATATAGTTGTGATTAATTAGTGAGTAGAGTGTGATACCTGCGGAGTCACCTAGTGCAG", "binding signal": "22100 fluorescence intensity (a.u.)"}, {"sequence": "GCTTGACTAACATATTCTGTTGGATTGCTACCGCGCCATGCGGAGTCACCTAGTGCAG", "binding signal": "7150 fluorescence intensity (a.u.)"}, {"sequence": "TTAATTAATTGATCACTTCCAAATCATGTAGCAGTACTGTCGGAGTCACCTAGTGCAG", "binding signal": "65400 fluorescence intensity (a.u.)"}, {"sequence": "CTGTACTGATTGTTCACGGGTCGTTTCCGCACTATGGAACCGGAGTCACCTAGTGCAG", "binding signal": "27900 fluorescence intensity (a.u.)"}, {"sequence": "ATCAATAATTGAACATATTTTCATAATAAATTTGTCTTGGCGGAGTCACCTAGTGCAG", "binding signal": "42100 fluorescence intensity (a.u.)"}, {"sequence": "GTGCTCTTTAATTATCACTTTGTGCGCACTTTTCTTTGATCGGAGTCACCTAGTGCAG", "binding signal": "6410 fluorescence intensity (a.u.)"}, {"sequence": "ATGATTGCCGTATGATATGTGATACGAAAGAGTTGGGGATCGGAGTCACCTAGTGCAG", "binding signal": "32700 fluorescence intensity (a.u.)"}, {"sequence": "CAATTGTGAAATAATTAATTAAATTATCATTAAGCCCCAACGGAGTCACCTAGTGCAG", "binding signal": "30300 fluorescence intensity (a.u.)"}, {"sequence": "CTTCTTGATTGATTTATACTAACTGCGCACACACTTTATTCGGAGTCACCTAGTGCAG", "binding signal": "55200 fluorescence intensity (a.u.)"}, {"sequence": "CCCCATCTGTATTTTAAATTTATATCCGCCACTGATTGTACGGAGTCACCTAGTGCAG", "binding signal": "4240 fluorescence intensity (a.u.)"}, {"sequence": "ATTTATAAATTGATTTGGAGCACAGATCGATACGTGCAGACGGAGTCACCTAGTGCAG", "binding signal": "53400 fluorescence intensity (a.u.)"}, {"sequence": "TTGATTGATGTCATTTAAATTATCATTGGTCTTGGTGTATCGGAGTCACCTAGTGCAG", "binding signal": "41100 fluorescence intensity (a.u.)"}, {"sequence": "TTTAGATAATTAATATTTAAATAATTATACTCTCGTTTTGCGGAGTCACCTAGTGCAG", "binding signal": "29600 fluorescence intensity (a.u.)"}, {"sequence": "GCTGATTGATTCATTCTGATCTGAACATATAGACAACCATCGGAGTCACCTAGTGCAG", "binding signal": "54700 fluorescence intensity (a.u.)"}, {"sequence": "TTCATTAATCTCCCGGTGATGGATGAACGGGGAAAAGGGCCGGAGTCACCTAGTGCAG", "binding signal": "4280 fluorescence intensity (a.u.)"}, {"sequence": "GATGTTAAGTTTTGGGCATATGATTGAATTGTCTTATATACGGAGTCACCTAGTGCAG", "binding signal": "4180 fluorescence intensity (a.u.)"}, {"sequence": "CTGTTTGATTTAGCTTAGGATTATTAGGTGTAAGCTGAAACGGAGTCACCTAGTGCAG", "binding signal": "3910 fluorescence intensity (a.u.)"}, {"sequence": "AACCAATCACGTCGCAGATAAGGCCTGACAGGTGTGCCCCCGGAGTCACCTAGTGCAG", "binding signal": "32700 fluorescence intensity (a.u.)"}, {"sequence": "CGCGTGTGGTGATTGGCTGGCTCTTTGCCTCATCATGGGCCGGAGTCACCTAGTGCAG", "binding signal": "34100 fluorescence intensity (a.u.)"}, {"sequence": "ATAGATTGATTTGATAATTTCCTTGAGAGTAACACATGGGCGGAGTCACCTAGTGCAG", "binding signal": "65500 fluorescence intensity (a.u.)"}, {"sequence": "TCCAAAATCAATCAATTAAAACCCATAGTTATTGTTGACTCGGAGTCACCTAGTGCAG", "binding signal": "53500 fluorescence intensity (a.u.)"}, {"sequence": "TTAATTGATCACATATTAATGGGCAACGCTGTTTTCCATGCGGAGTCACCTAGTGCAG", "binding signal": "63600 fluorescence intensity (a.u.)"}, {"sequence": "GATATAATTGGTATTATTACTAGGTTGGTGTGATATCCTACGGAGTCACCTAGTGCAG", "binding signal": "27400 fluorescence intensity (a.u.)"}, {"sequence": "AGATGCTGCATGGTTGATTGGTTTCAAGTAATTTCATGGGCGGAGTCACCTAGTGCAG", "binding signal": "7340 fluorescence intensity (a.u.)"}, {"sequence": "CATATTAATTGTTAAAGTTGTCATCATCCAAATTGTTATACGGAGTCACCTAGTGCAG", "binding signal": "11100 fluorescence intensity (a.u.)"}, {"sequence": "CACAGAATCCTTAATTAATTATATACATATATTGATCATGCGGAGTCACCTAGTGCAG", "binding signal": "16200 fluorescence intensity (a.u.)"}]}]}
